Literature values in PubChem BioAssay AID977608 (Shanghai Institute of Organic Chemistry, 2013).
In all, about 4,300 compounds went through this assay and about 4,300 (100%) were called active. The limit is not given here; nearly all actives have IC50 up to about 1400 µM. So high a share suggests a set chosen from earlier hits. Some of the results follow. Square brackets hold non-standard residues; d marks the D form. Peptide text beside a SMILES is read from it. * marks the point of attachment. 3Pal = N[C@@H](Cc1cccnc1)C(=O)O; hLeu = CC(C)CC[C@H](N)C(=O)O; β3hL = CC(C)C[C@H](N)CC(=O)O; X1 = CC(=O)[C@H](CC(=O)O)N*

Test: literature IC50 values for PDB complexes, PDB-derived complexes (AID 977608)
Conditions: PDB protein-ligand complexes

SMILES: C[C@]1(c2cc(NC(=O)c3ccc(C#N)cn3)ccc2F)NC(N)O[C@@H](C(F)(F)F)[C@@H]1F (stereo partly drawn)
- IC50 (protein: Beta-secretase 1, PDB entry 4j1i): 40 nM (active)

SMILES: C[C@]1(c2cc(NC(=O)c3ccc(C#N)cn3)ccc2F)NC(N)O[C@H](C(F)(F)F)[C@@H]1F (stereo partly drawn)
- IC50 (protein: Beta-secretase 1, PDB entry 4j1k): 13 nM (active)

SMILES: O=C(CCc1cc(C(=O)c2cccc(F)c2)c[nH]1)C[C@@H](O)C(=O)O
- IC50 (protein: DNA nucleotidylexotransferase, Tdt core, PDB entry 4iqt): 780 nM (active)

SMILES: CC(=O)O[C@]1(C(C)=O)CC[C@H]2[C@@H]3CCC4=CC(=O)CCC4=C3[C@@H](c3ccc(N(C)C)cc3)C[C@@]21C
- IC50 (protein: Progesterone receptor, PDB entry 4oar): 0.038 nM (active)

SMILES: CC(C)C1=CC2=CC(=O)[C@H]3C(C)(C)CCC[C@]3(C)C2=C(O)C1=O
- IC50 (protein: Farnesyl pyrophosphate synthase HsFPPS-11, PDB entry 4p0x): 1200 nM (active)

SMILES: O=C1N=CN2NC(Sc3ccc(F)cc3F)=CC=C2C1c1c(Cl)cccc1Cl (stereo not drawn)
- IC50 (protein: human p38 kinase, Mitogen-activated protein kinase 14, MAPK14, PDB entry 3fc1): 10 nM (active)

SMILES: CC(C)Nc1nc(N)c(C(O)c2cccnc2)s1 (stereo not drawn)
- IC50 (protein: Cyclin-dependent kinase 2, PDB entry 3rk9): 520 nM (active)

SMILES: CCCNc1nc(N)c(C(O)c2ccccn2)s1 (stereo not drawn)
- IC50 (protein: Cyclin-dependent kinase 2, PDB entry 3s0o): 33000 nM (active)

SMILES: CCCNc1nc(N)c(C(O)c2cccnc2)s1 (stereo not drawn)
- IC50 (protein: Cyclin-dependent kinase 2, PDB entry 3qtq): 3100 nM (active)

SMILES: CCCNc1nc(N)c(C(O)c2cccc([N+](=O)[O-])c2)s1 (stereo not drawn)
- IC50 (protein: Cyclin-dependent kinase 2, PDB entry 3r8v): 2900 nM (active)

SMILES: CCCNc1nc(N)c(C(O)c2ccncc2)s1 (stereo not drawn)
- IC50 (protein: Cyclin-dependent kinase 2, PDB entry 3r8z): 49000 nM (active)

SMILES: CCCNc1nc(N)c(C(O)c2ccc3ccccc3c2)s1 (stereo not drawn)
- IC50 (protein: Cyclin-dependent kinase 2, PDB entry 3r8u): 5000 nM (active)

SMILES: COc1cc2nccc(Oc3ccc4oc(Nc5ccc(Cl)cc5)nc4c3)c2cc1OC
- IC50 (protein: ALK tyrosine kinase receptor (C1097S, R1275Q mutation), PDB entry 4fny): 16 nM (active)

SMILES: CC(=O)Nc1cccc(-c2ccn([C@@H](Cc3cc[n+]([O-])cc3)c3ccc(OC(F)F)c(OCC4CC4)c3)n2)c1
- IC50 (protein: cAMP-specific 3',5'-cyclic phosphodiesterase 4D, PDB entry 3v9b): 0.5 nM (active)

SMILES: CN1C2C(=NC[C@@H]1CNc1ccc(C(=O)N[C@@H](CCC(=O)N[C@@H](CCC(=O)O)C(=O)O)C(=O)O)cc1)NC(N)=NC2O (stereo partly drawn)
- IC50 (protein: Cyclic AMP-GMP synthase DncV (D193N mutant), PDB entry 4u0m): 1690 nM (active)
- IC50 (protein: Cyclic AMP-GMP synthase DncV, PDB entry 4u03): 1690 nM (active)

SMILES: CN1C2=C(NC[C@@H]1CNc1ccc(C(=O)N[C@@H](CCC(=O)N[C@@H](CCC(=O)O)C(=O)O)C(=O)O)cc1)NC(N)=NC2O (stereo partly drawn)
- IC50 (protein: Cyclic AMP-GMP synthase DncV (deletion mutant D-loop), PDB entry 4u0n): 1690 nM (active)

SMILES: O=C(Nc1nc2ccccc2s1)c1cccc2c1CN(c1nc(C(=O)O)c(CCCOc3ccc(-n4ncc5cncnc54)cc3)s1)CC2
- IC50 (protein: Bcl-2-like protein 1 Bcl-xL, PDB entry 4tuh): 100000 nM (active)

SMILES: Cc1c(-c2c([C@H](OC(C)(C)C)C(=O)O)n(C)c(=O)c3ccccc23)cc(F)c2c1CCCO2
- IC50 (protein: HIV-1 Integrase HIV-1 IN, PDB entry 4ojr): 38 nM (active)

SMILES: CCc1sc(-c2ccc(OC)c(OCCF)c2)nc1CSc1nc(N)cc(N)n1
- IC50 (protein: Deoxycytidine kinase, Human dCK C4S-S74E mutant, PDB entry 4jlm): 22.7 nM (active)

SMILES: Cc1ccc(CN(C)c2cc(C)nc3ncnn23)cc1
- IC50 (protein: Bromodomain-containing protein 4, PDB entry 4men): 125000 nM (active)

SMILES: C[N+](C)(C)CCCC(=O)O
- IC50 (protein: human gamma-butyrobetaine hydroxylase, PDB entry 4c5w): 3300 nM (active)

SMILES: COc1cc(Nc2nccc(Nc3ccc4c(C)[nH]nc4c3)n2)cc(OC)c1OC
- IC50 (protein: Bromodomain-containing protein 4 BRD4-1, PDB entry 4o78): 4600 nM (active)

SMILES: COc1cc(NC(=O)c2cccc3cccnc23)c(OC)cc1Cl
- IC50 (protein: 3-OXOACYL-[ACYL-CARRIER-PROTEIN] REDUCTASE FABG, PDB entry 4bo1): 50 nM (active)

SMILES: CC(C)(C)OC(=O)NCc1cn([C@H]2C[C@@H](C(=O)N3CCC[C@H]3C=N)N(C(=O)CCCc3ccccc3)C2)nn1
- IC50 (protein: PROLYL ENDOPEPTIDASE, PDB entry 4bcc): 9 nM (active)

SMILES: [N-]=[N+]=N[C@H]1C[C@@H](C(=O)N2CCC[C@H]2C=N)N(C(=O)CCCc2ccccc2)C1
- IC50 (protein: PROLYL ENDOPEPTIDASE, PDB entry 4bcb): 3 nM (active)

SMILES: Cc1c(O)cccc1C(=O)N[C@H](C(=O)N[C@@H](CO)C(=O)N[C@H](CCS(C)(=O)=O)Cc1ccc(CN)cc1)C(C)C
- IC50 (protein: yeast 20S proteasomes, PDB entry 4int): 1600 nM (active)

SMILES: CC(C)C[C@H](NC(=O)[C@@H](Cc1ccc(CN)cc1)NC(=O)[C@H](Cc1ccccc1)N=[N+]=[N-])C(=O)N[C@H](CCS(C)(=O)=O)Cc1ccc(CN)cc1
- IC50 (protein: yeast 20S proteasomes, PDB entry 4inu): 0.55 nM (active)

SMILES: NC(=O)[C@H](CCCCNC(=O)[C@@H](Cc1ccc(C(=O)c2ccccc2)cc1)NC(=O)CCC1CCCCC1)NC(=O)/C=C/C(=O)O
- IC50 (protein: Cysteine-free Human Insulin Degrading Enzyme, PDB entry 4lte): 60 nM (active)

SMILES: COc1cccc(C(O)c2sc(Nc3ccccc3)nc2N)c1 (stereo not drawn)
- IC50 (protein: Cyclin-dependent kinase 2, PDB entry 3qts): 3100 nM (active)

SMILES: Nc1nc(Nc2ccc(S(N)(=O)=O)cc2)sc1C(O)c1ccccc1 (stereo not drawn)
- IC50 (protein: Cyclin-dependent kinase 2, PDB entry 3rak): 130 nM (active)

SMILES: COc1cccc(C(O)c2sc(Nc3ccc(S(N)(=O)=O)cc3)nc2N)c1 (stereo not drawn)
- IC50 (protein: Cyclin-dependent kinase 2, PDB entry 3ral): 100 nM (active)

SMILES: COc1ccc(C(O)c2sc(Nc3ccc(S(N)(=O)=O)cc3)nc2N)cc1 (stereo not drawn)
- IC50 (protein: Cyclin-dependent kinase 2, PDB entry 3s1h): 17000 nM (active)

SMILES: Nc1nc(Nc2ccc(S(N)(=O)=O)cc2)sc1C(O)c1cccc([N+](=O)[O-])c1 (stereo not drawn)
- IC50 (protein: Cyclin-dependent kinase 2, PDB entry 3qtx): 70 nM (active)

SMILES: COc1ccc(Nc2nc(-c3cccc(C(=O)Nc4ccc(C(=O)O)cc4)c3)c[n+]3cc[nH]c23)cc1OC
- IC50 (protein: Tyrosine-protein kinase SYK, PDB entry 4pv0): 0.85 nM (active)

SMILES: COc1ccc(Cc2nn3c([C@@H](CCCc4ccccc4)[C@@H](C)O)nc(C)c3c(=O)[nH]2)cc1OC
- IC50 (protein: cGMP-dependent 3',5'-cyclic phosphodiesterase, PDB entry 4htx): 4.7 nM (active)

SMILES: CC(=O)N[C@@H](Cc1cccnc1)C(=O)N[C@@H](CC(=O)O)C(=O)N[C@H](CC(=O)N[C@@H](CCC(C)C)C(=O)N[C@@H](CC(=O)O)C(C)=O)CC(C)C (Ac-[3Pal]D[β3hL][hLeu]-X1)
- IC50 (protein: Caspase-3, PDB entry 4jje): 23 nM (active)
- IC50 (protein: Caspase-7, PDB entry 4jj8): 730 nM (active)
- IC50 (protein: Caspase-8, PDB entry 4jj7): 400 nM (active)

SMILES: CCOc1cc(C(C)(C)C)ccc1C1=N[C@@](C)(c2ccc(Cl)cc2)[C@@](C)(c2ccc(Cl)cc2)N1C(=O)N1CCN(CCCS(C)(=O)=O)CC1
- IC50 (protein: E3 ubiquitin-protein ligase Mdm2 (I50L, P92H, L95I mutation), PDB entry 4ipf): 18 nM (active)

SMILES: CCC(C)(C)NC(=O)[C@@H](c1cccn1C)N(C(=O)Cn1nnc2ccccc21)c1ccc(NC(C)=O)cc1
- IC50 (protein: 3C-like proteinase, PDB entry 4mds): 6200 nM (active)

SMILES: N#CNC(NCc1ccc(S(=O)(=O)c2cccc(OC(F)(F)F)c2)cc1)Nc1ccncc1 (stereo not drawn)
- IC50 (protein: Nicotinamide phosphoribosyltransferase, PDB entry 4lts): 4.4 nM (active)

SMILES: COc1cccc(-c2cc(C(F)(F)F)[nH]n2)c1
- IC50 (protein: Phenylalanine--tRNA ligase, PDB entry 4p75): 80000 nM (active)

SMILES: CCC(=O)O[C@@H]1CC[C@@]2(C)[C@H](CC[C@@H]3[C@@H]2CC[C@]2(C)[C@@H]([C@H](C)CCC(=O)O)CC[C@@H]32)C1
- IC50 (protein: vitamin D3 receptor ligand binding domain, PDB entry 3w5t): 30000 nM (active)

SMILES: CC1C=CC(C(=O)Nc2ccc(Oc3cc4cnn(C)c4cc3-c3cn[nH]c3)c(F)c2)C(=O)N1c1ccc(F)cc1 (stereo not drawn)
- IC50 (protein: Hepatocyte growth factor receptor, PDB entry 4eev): 4.7 nM (active)

SMILES: CC1=C(C(=O)N[C@H](C)C(=O)N[C@@H](Cc2c[nH]c3ccccc23)C(=O)N[C@@H](CC2CCCCC2)[C@@H](O)[C@H](C)CO)Cc2ccccc21
- IC50 (protein: yCP, PDB entry 4qlu): 8.3 nM (active)

SMILES: CC1=C(C(=O)N[C@H](C)C(=O)N[C@@H](Cc2c[nH]c3ccccc23)C(=O)N[C@@H](Cc2ccccc2)[C@@H](O)[C@H](C)CO)Cc2ccccc21
- IC50 (protein: yCP, PDB entry 4qlt): 2.5 nM (active)

SMILES: OC(Cc1cnc2ccccn12)([P+](O)(O)O)[P+](O)(O)O
- IC50 (protein: human FARNESYL PYROPHOSPHATE SYNTHETASE, PDB entry 2vf6): 3 nM (active)
